Our source for the growth values is PubChem BioAssay (NCI).

Among the test systems are HCT-15 colon; HT29 colon; SNB-75 CNS; SNB-19 CNS; U251 CNS; PC-3 prostate; SK-MEL-5 melanoma; LOX IMVI melanoma; UACC-62 melanoma; SK-MEL-28 melanoma.
Common to all, as to assay: NCI-60 one-dose screen, 48 h (100 = growth as untreated, 0 = no growth, -100 = all killed)
What all share (conditions): 10 µM unless noted

Structures are written as SMILES. Compounds without any hit were thinned out: in the full panel of roughly 83,000, 20% have a hit.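 In brief: 96-well plates, 48 h treatment, single concentration, percent growth endpoint.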 A number with no mark means an inactive call. Calls of active or inactive are those of the source. Rule for the calls: active = growth percent below 10; inactive = the rest.

With `COc1cccc(-c2nn(-c3ccccc3)cc2-c2ccnc(NCCNS(=O)(=O)c3ccccc3)c2)c1`, the growth in the experiment with HCT-15 colon is 20.3%; in the experiment on HT29 colon it was 16.9%; in the experiment with SNB-75 CNS it was 67.7%; in the experiment on SNB-19 CNS, 42.6%; in the experiment on U251 CNS, 34.8%; in the experiment on PC-3 prostate, 17.5%. In addition, the growth in the experiment on SK-MEL-5 melanoma was 17.1%; in the experiment with LOX IMVI melanoma it was 41%.

For the compound `c1ccc(CN2C(c3ccccc3)=Nc3ccccc3C2c2c[nH]c3ccccc23)cc1` (stereo not drawn), the growth in the experiment with HCT-15 colon was 35.6%; in the experiment with HT29 colon, 15.1%; in the experiment on SNB-75 CNS it was 59.2%; with SNB-19 CNS, 49.1%; in the experiment on U251 CNS, 35.7%; in the experiment on PC-3 prostate, 29.8%. For the same compound, the values for the growth in the experiment on SK-MEL-5 melanoma and with LOX IMVI melanoma were 42.4% and 15.4%, respectively.

On to `CCN1CCN(C(=O)[C@]23CCC(C)(C)C[C@@H]2C2=CC[C@@H]4[C@@]5(C)C/C(=C/c6cccnc6)C(=O)C(C)(C)[C@@H]5CC[C@@]4(C)[C@]2(C)CC3)CC1`, for which the growth in the experiment on HCT-15 colon is 13.7%; with HT29 colon, 10.6%; with SNB-75 CNS, 45.3%; in the experiment with SNB-19 CNS it was 48.3%; in the experiment with U251 CNS, -88.1% (active); in the experiment with PC-3 prostate, 17.2%. The growth with SK-MEL-5 melanoma is -91% (active); in the experiment on UACC-62 melanoma it was 26.6%; in the experiment with SK-MEL-28 melanoma, 41.7%.

As to `COC(=O)CCCCCn1c2ccccc2c2c3c(c4c5ccccc5[nH]c4c21)C(=O)N(O)C3=O`, the growth with HCT-15 colon is 44.1%; in the experiment on HT29 colon, 24%; with SNB-75 CNS it was 92%; in the experiment on SNB-19 CNS it was 29.9%; in the experiment with U251 CNS it was 10.2%; in the experiment with PC-3 prostate it was 34.3%. For the same compound, the growth in the experiment with SK-MEL-5 melanoma is 33.1%; in the experiment on LOX IMVI melanoma it was -65% (active).

Turning to `Fc1ccc(NCc2nnc(-c3ccc(Cl)cc3)o2)cc1`, the growth is 81.7% in the experiment on HCT-15 colon; 70% with HT29 colon; 73.6% with SNB-75 CNS; 83.2% in the experiment on SNB-19 CNS; 77.8% in the experiment on U251 CNS; 54.3% in the experiment with PC-3 prostate. Further, the growth was 79.8% in the experiment on SK-MEL-5 melanoma, 80.1% in the experiment with LOX IMVI melanoma and 93.9% in the experiment on SK-MEL-28 melanoma.

Regarding `Nc1nc2c3ccncc3cc(-c3cccc(Cl)c3)c2c2cnccc12`, the growth is 28.5% in the experiment on HCT-15 colon; 33.2% in the experiment on HT29 colon; 57% with SNB-75 CNS; 51.4% with SNB-19 CNS; 29.2% with U251 CNS; 20% in the experiment on PC-3 prostate. For the same compound, the growth in the experiment with SK-MEL-5 melanoma was 50.4%; in the experiment with LOX IMVI melanoma it was -50.9% (active); with SK-MEL-28 melanoma, 53.1%.

Turning to `CC1(c2ccccc2)OC1C(=O)O` (stereo not drawn), the growth in the experiment on HCT-15 colon was 106%; in the experiment with HT29 colon, 102%; in the experiment on SNB-75 CNS it was 91.6%; with SNB-19 CNS, 109%; in the experiment on U251 CNS, 117%; in the experiment with PC-3 prostate, 106%. Moreover, the growth was 103% in the experiment with SK-MEL-5 melanoma, 97.4% in the experiment with LOX IMVI melanoma and 98.7% in the experiment with SK-MEL-28 melanoma.

Regarding `COc1ccc(/C=C/C(=O)NCCO)cc1`, the growth in the experiment on HCT-15 colon is 98%; in the experiment on HT29 colon, 96.1%; in the experiment on SNB-75 CNS, 80.7%; with SNB-19 CNS it was 111%; in the experiment on U251 CNS, 94.8%; with PC-3 prostate it was 91.8%. Further, the results for the growth with SK-MEL-5 melanoma, with LOX IMVI melanoma and with SK-MEL-28 melanoma were 101%, 95.9% and 104%, respectively.

Turning to `Cn1cc(-c2csc(-c3cn(CCNC(=O)OC(C)(C)C)c4ccccc34)n2)c2cccnc21`, the growth was 60.1% in the experiment with HCT-15 colon; 90.9% with HT29 colon; 88.5% with SNB-75 CNS; 94.3% with SNB-19 CNS; 83.1% in the experiment with U251 CNS; 36.9% with PC-3 prostate. Moreover, the growth in the experiment on SK-MEL-5 melanoma is 20.1%; in the experiment with LOX IMVI melanoma, 82.4%; with SK-MEL-28 melanoma it was 94.3%.

For the compound `N#Cc1cnc2cc(OC[C@@H](O)CO)c(NC(=O)CC3CSSC3)cc2c1Nc1ccc(OCc2cccc(F)c2)c(Cl)c1`, the growth was 22% in the experiment on HCT-15 colon; -81.6% (active) in the experiment on HT29 colon; -88% (active) in the experiment on SNB-75 CNS; -66% (active) in the experiment on SNB-19 CNS; -70.2% (active) in the experiment on U251 CNS; -82.3% (active) with PC-3 prostate. Moreover, the growth in the experiment with SK-MEL-5 melanoma was -97% (active); in the experiment on LOX IMVI melanoma, -84.2% (active); in the experiment on SK-MEL-28 melanoma it was -71.9% (active).

Turning to `O=S(=O)(NCCNc1cc(-c2cn(-c3ccccc3)nc2-c2cccc(O)c2)ccn1)c1ccc(Br)cc1`, the growth with HCT-15 colon was 5.6% (active); in the experiment with HT29 colon it was 4.7% (active); with SNB-75 CNS, 43.7%; in the experiment on SNB-19 CNS, 41.3%; in the experiment on U251 CNS, 22.5%; in the experiment on PC-3 prostate it was 15.6%. For the same compound, the figures for the growth with SK-MEL-5 melanoma and in the experiment on LOX IMVI melanoma were 11.5% and 20%, respectively.

Turning to `c1ccc2[nH]c(-c3ccc(Nc4nc(N5CCCCC5)nc(N5CCOCC5)n4)cc3)nc2c1`, the growth in the experiment with HCT-15 colon is -33.9% (active); with HT29 colon it was -28.2% (active); in the experiment on SNB-75 CNS, -0.681% (active); in the experiment with SNB-19 CNS, 10.4%; with U251 CNS, 8.02% (active); in the experiment with PC-3 prostate, 12.4%. Besides, the growth with SK-MEL-5 melanoma was -90.7% (active); in the experiment with LOX IMVI melanoma, -77.1% (active); in the experiment with SK-MEL-28 melanoma, -30.2% (active).

On to `NC(=O)NCC1CCCCC1`, for which the growth with HCT-15 colon was 94.5%; in the experiment with HT29 colon it was 102%; with SNB-75 CNS, 90.7%; in the experiment with SNB-19 CNS, 115%; in the experiment on U251 CNS it was 104%; in the experiment with PC-3 prostate, 104%. The growth in the experiment on SK-MEL-5 melanoma was 109%; with LOX IMVI melanoma it was 94.1%; in the experiment with SK-MEL-28 melanoma, 110%.
